Reference: PubChem BioAssay (EPA / NIEHS)
The source holds several records for some structures; these can differ, active in one and inactive in another. Active and inactive are the calls of the source. The calls were made as follows: active = hit-call score of the fitted dose curve at least 0.9, where 1 is the maximum; inactive = score below 0.9.

Legend:
Conditions in all cases: mRNA level, 48 h; actives raise or lower the signal
[1] = read-out: Lipase C (LIPC), LIPC (gene 3990); assay: LTEA_HepaRG_LIPC: Life Technologies and Expression Analysis (LTEA) Assay for Lipase C (LIPC) using HepaRG (AID 2283514)
Outline: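 HepaRG cells, 48 h after plating, treated in duplicate for 48 h in serum-free induction medium over 8 half-log concentrations from 100 uM, 0.5% DMSO. LIPC mRNA by TaqMan qRT-PCR normalized to ACTB/GAPDH/POLR2A; bidirectional fit versus DMSO.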

[2] = read-out: Lipoprotein lipase (LPL), LPL (gene 4023); assay: LTEA_HepaRG_LPL: Life Technologies and Expression Analysis (LTEA) Assay for Lipoprotein lipase (LPL) using HepaRG (AID 2283515)
Outline: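 Differentiated HepaRG cells, plated 48 h, then exposed 48 h in serum-free induction medium to 8 concentrations (top 100 uM, half-log steps) in 0.5% DMSO, duplicate. LPL mRNA measured by qRT-PCR, normalized to ACTB, GAPDH and POLR2A.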

[3] = read-out: MicroRNA 122 (MIR122), gene 406906; assay: LTEA_HepaRG_MIR122: Life Technologies and Expression Analysis (LTEA) Assay for MicroRNA 122 (MIR122) using HepaRG (AID 2283516); also: the transcript read is the microRNA miR-122
Outline: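 HepaRG, 48 h exposure, 8-pt half-log from 100 uM, 0.5% DMSO; TaqMan qRT-PCR; bidirectional fit vs DMSO.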

[4] = read-out: matrix metalloproteinase-10 (MMP10), MMP10 (gene 4319); assay: LTEA_HepaRG_MMP10: Life Technologies and Expression Analysis (LTEA) Assay for matrix metalloproteinase-10 (MMP10) using HepaRG (AID 2283517)
Outline: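 Differentiated HepaRG cells in serum-free induction medium exposed 48 h in duplicate to 8-point half-log series up to 100 uM in 0.5% DMSO. mRNA quantified by qRT-PCR, normalised to ACTB, GAPDH, POLR2A; bidirectional fit versus DMSO.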

[5] = read-out: MYC, MYC (gene 4609); assay: LTEA_HepaRG_MYC: Life Technologies and Expression Analysis (LTEA) Assay for MYC using HepaRG (AID 2283518)
Outline: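 MYC transcript changes, up or down relative to 0.5% DMSO, from TaqMan qRT-PCR normalized to three housekeeping genes. Human HepaRG cultures received chemicals for 48 h at eight half-log concentrations up to 100 uM, in duplicate.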

[6] = read-out: matrix metalloproteinase-3 (MMP3), MMP3 (gene 4314); assay: LTEA_HepaRG_MMP3: Life Technologies and Expression Analysis (LTEA) Assay for matrix metalloproteinase-3 (MMP3) using HepaRG (AID 2283519)
Outline: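 HepaRG cells (~100,000/well) in serum-free induction medium were dosed in duplicate for 48 h with an 8-point half-log series from 100 uM, 0.5% DMSO. MMP3 mRNA was quantified by Fluidigm TaqMan qRT-PCR, normalized to three housekeeping genes.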

[7] = read-out: Paternally Expressed 10 (PEG10), PEG10 (gene 23089); assay: LTEA_HepaRG_PEG10: Life Technologies and Expression Analysis (LTEA) Assay for Paternally Expressed 10 (PEG10) using HepaRG (AID 2283520);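 as to AC50: PEG10 transcript by qRT-PCR normalised to ACTB GAPDH and POLR2A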
Outline: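 Chemicals tested on HepaRG cells for 48 h, highest concentration 100 uM. PEG10 expression assessed by qRT-PCR relative to DMSO control.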

[8] = read-out: Nuclear factor NF-kappa-B p105 subunit (Homo sapiens) (UniProt P19838); assay: LTEA_HepaRG_NFKB1: Life Technologies and Expression Analysis (LTEA) Assay for Nuclear Factor Kappa B Subunit 1 (NFKB1) using HepaRG (AID 2283521);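 as to outcome: differentiated human HepaRG liver cells in serum-free induction medium; TaqMan qRT-PCR transcript normalised to ACTB GAPDH and POLR2A housekeeping genes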
Outline: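 Human HepaRG cells receive eight half-log concentrations, highest 100 uM, for 48 h. NFKB1 expression is then quantified by qRT-PCR and analysed for up- or down-regulation relative to 0.5% DMSO vehicle.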

[9] = read-out: Protein phosphatase 2A (PPP2R4), PTPA (gene 5524); assay: LTEA_HepaRG_PPP2R4: Life Technologies and Expression Analysis (LTEA) Assay for Protein phosphatase 2A (PPP2R4) using HepaRG (AID 2283522)
Outline: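 Gene-expression endpoint in HepaRG hepatic cells: 48 h treatment across eight half-log concentrations up to 100 uM in 0.5% DMSO. PPP2R4 mRNA by qRT-PCR, normalized to three endogenous control genes.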

[10] = read-out: Phosphatase and tensin (PTEN), PTEN (gene 5728); assay: LTEA_HepaRG_PTEN: Life Technologies and Expression Analysis (LTEA) Assay for Phosphatase and tensin (PTEN) using HepaRG (AID 2283523)
Outline: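 HepaRG cells, 48 h after plating, exposed in duplicate for 48 h in serum-free induction medium to 8 half-log concentrations up to 100 uM (0.5% DMSO). PTEN mRNA by qRT-PCR, normalized to ACTB, GAPDH, POLR2A; bidirectional fit versus DMSO.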

Chain of Nuclear factor NF-kappa-B p105 subunit (Homo sapiens) (P19838 whole entry, looked up): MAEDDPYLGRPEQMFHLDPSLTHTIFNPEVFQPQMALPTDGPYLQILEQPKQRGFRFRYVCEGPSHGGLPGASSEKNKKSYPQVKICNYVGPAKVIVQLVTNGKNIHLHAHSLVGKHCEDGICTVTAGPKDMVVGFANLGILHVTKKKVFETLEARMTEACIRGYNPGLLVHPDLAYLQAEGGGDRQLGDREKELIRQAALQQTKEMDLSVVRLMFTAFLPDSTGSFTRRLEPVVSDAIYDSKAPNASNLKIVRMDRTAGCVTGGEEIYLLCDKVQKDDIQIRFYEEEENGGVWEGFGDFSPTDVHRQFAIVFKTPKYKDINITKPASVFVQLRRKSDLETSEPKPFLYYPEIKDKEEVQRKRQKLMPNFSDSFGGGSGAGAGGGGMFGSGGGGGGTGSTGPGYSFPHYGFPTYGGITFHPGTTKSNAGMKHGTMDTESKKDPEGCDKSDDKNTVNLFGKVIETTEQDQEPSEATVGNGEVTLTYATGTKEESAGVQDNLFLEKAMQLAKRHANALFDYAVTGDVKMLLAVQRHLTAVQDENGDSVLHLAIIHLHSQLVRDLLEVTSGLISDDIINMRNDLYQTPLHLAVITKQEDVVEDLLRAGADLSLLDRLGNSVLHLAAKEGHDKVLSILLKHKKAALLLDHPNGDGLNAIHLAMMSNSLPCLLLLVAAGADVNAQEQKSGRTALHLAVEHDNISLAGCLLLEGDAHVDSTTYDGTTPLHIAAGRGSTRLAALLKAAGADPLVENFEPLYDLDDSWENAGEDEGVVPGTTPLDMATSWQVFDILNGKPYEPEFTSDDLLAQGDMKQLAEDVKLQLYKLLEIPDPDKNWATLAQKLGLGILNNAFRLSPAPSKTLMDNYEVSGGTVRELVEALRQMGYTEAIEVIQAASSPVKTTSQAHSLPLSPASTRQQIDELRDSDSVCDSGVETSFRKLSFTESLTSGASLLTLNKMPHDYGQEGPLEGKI

| Structure (SMILES) | outcome [1] | outcome [2] | outcome [3] | outcome [4] | outcome [5] | outcome [6] | outcome [7] | outcome [8] | outcome [9] | outcome [10] | AC50 [6] | AC50 [7] | AC50 [1] | AC50 [2] | AC50 [3] | AC50 [5] | AC50 [8] | AC50 [9] | AC50 [10] | AC50 [4] |
| --- | --- | --- | --- | --- | --- | --- | --- | --- | --- | --- | --- | --- | --- | --- | --- | --- | --- | --- | --- | --- |
| CN(C)NC(=O)CCC(=O)O | inactive | inactive | inactive | inactive | inactive | inactive | inactive | inactive | inactive | inactive |  |  |  |  |  |  |  |  |  |  |
| CC(COc1ccc(Oc2ccccc2)cc1)Oc1ccccn1 (stereo not given) | inactive | inactive | inactive | inactive | inactive | inactive | inactive | inactive | inactive | inactive |  |  |  |  |  |  |  |  |  |  |
| CC(C)[C@H](C(=O)O[C@H](C#N)c1cccc(Oc2ccccc2)c1)c1ccc(Cl)cc1 | inactive | inactive | inactive | inactive | inactive |  |  | inactive | inactive | inactive | 50 µM (active) | 30.3 µM (active) |  |  |  |  |  |  |  |  |
| COP(=O)(OC)C(O)C(Cl)(Cl)Cl (stereo not given) | inactive | inactive | inactive | inactive | inactive | inactive | inactive | inactive | inactive | inactive |  |  |  |  |  |  |  |  |  |  |
| Nc1c(Cl)cc([N+](=O)[O-])cc1Cl |  |  |  | inactive |  | inactive |  |  |  |  |  | 36.7 µM (active) | 75.3 µM (active) | 15.5 µM (active) | 50 µM (active) | 12.3 µM (active) | 12.2 µM (active) | 50 µM (active) | 4.24 µM (active) |  |
| CN(C)[C@@H]1C(=O)C(C(N)=O)=C(O)[C@@]2(O)C(=O)C3=C(O)c4c(O)cccc4[C@@](C)(O)[C@H]3[C@H](O)[C@@H]12 | inactive | inactive | inactive | inactive | inactive | inactive | inactive |  | inactive | inactive | 5.76 µM (active) |  |  |  |  |  |  |  |  |  |
| CNC(=O)ON=C(C)SC | inactive | inactive | inactive | inactive | inactive | inactive | inactive | inactive | inactive | inactive |  |  |  |  |  |  |  |  |  |  |
| CCCCN(CC)c1c([N+](=O)[O-])cc(C(F)(F)F)cc1[N+](=O)[O-] | inactive | inactive | inactive | inactive | inactive | inactive | inactive | inactive | inactive | inactive |  |  |  |  |  |  |  |  |  |  |
| CNC(=O)ON=C(SC)C(=O)N(C)C | inactive |  | inactive | inactive | inactive | inactive | inactive | inactive | inactive | inactive |  |  |  | 0.289 µM (active) |  |  |  |  |  |  |
| CCCCOC(=O)[C@@H](C)Oc1ccc(Oc2ccc(C#N)cc2F)cc1 | inactive |  | inactive | inactive | inactive | inactive | inactive | inactive | inactive | inactive |  |  |  | 40.4 µM (active) |  |  |  |  |  |  |
| CCCSP(=O)(OCC)Oc1ccc(Br)cc1Cl (stereo not given) | inactive | inactive | inactive | inactive | inactive | inactive | inactive | inactive | inactive | inactive |  |  |  |  |  |  |  |  |  |  |
| CCC(=NOC/C=C/Cl)C1=C(O)CC(C2CCOCC2)CC1=O (stereo not given) | inactive | inactive | inactive | inactive | inactive | inactive | inactive | inactive | inactive | inactive |  |  |  |  |  |  |  |  |  |  |
| CCCCOC(=O)c1ccccc1C(=O)O | inactive | inactive | inactive | inactive | inactive | inactive | inactive | inactive | inactive | inactive |  |  |  |  |  |  |  |  |  |  |
| FC(F)C(F)(F)OCC(Cn1cncn1)c1ccc(Cl)cc1Cl (stereo not given) |  |  |  |  |  |  | inactive | inactive |  | inactive | 66.9 µM (active) |  | 49.8 µM (active) | 31.3 µM (active) | 59.2 µM (active) | 37.3 µM (active) |  | 90.4 µM (active) |  | 49.8 µM (active) |
| CC(=NC#N)N(C)Cc1ccc(Cl)nc1 | inactive | inactive | inactive | inactive | inactive | inactive | inactive | inactive | inactive | inactive |  |  |  |  |  |  |  |  |  |  |
| S=C1NCCN1 | inactive | inactive | inactive | inactive | inactive | inactive | inactive | inactive | inactive | inactive |  |  |  |  |  |  |  |  |  |  |
| CNc1cnn(-c2cccc(C(F)(F)F)c2)c(=O)c1Cl | inactive | inactive | inactive | inactive |  | inactive |  | inactive | inactive | inactive |  | 32 µM (active) |  |  |  | 19.6 µM (active) |  |  |  |  |
| CCOP(=S)(OCC)SCCSCC | inactive | inactive | inactive | inactive | inactive | inactive | inactive | inactive | inactive | inactive |  |  |  |  |  |  |  |  |  |  |
| CCOP(=S)(OCC)Oc1cc(C)nc(C(C)C)n1 | inactive | inactive | inactive | inactive | inactive | inactive |  | inactive | inactive | inactive |  | 50 µM (active) |  |  |  |  |  |  |  |  |
| CCC(CC)Nc1c([N+](=O)[O-])cc(C)c(C)c1[N+](=O)[O-] | inactive | inactive | inactive | inactive | inactive | inactive |  | inactive | inactive | inactive |  | 50 µM (active) |  |  |  |  |  |  |  |  |
